From PubChem BioAssay (Tox21)
Inconclusive results are not listed. Activity calls are given as the source filed them. Unless noted, calls follow the shape of the dose curve; as a rule, active = well fitted curve in the direction sought with a large enough effect in the repeat runs; inconclusive = weak or mixed curves; inactive = no such curve, though single readings can be large; an effect the other way counts as inactive or inconclusive.

Experiments:
[1] = qHTS assay to identify small molecule antagonists of the androgen receptor (AR) signaling pathway - cell viability counter screen (AID 743033; also: nearly all actives have a fitted effect of over 45% in size)
[2] = qHTS assay to identify small molecule antagonists of the androgen receptor (AR) signaling pathway using the MDA cell line - cell viability counter screen (AID 743041; also: nearly all actives have a fitted effect of over 45% in size)
In short: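 R1881-driven MDA-kb2 AR-luc cells, 3,000/well, were dosed with library compounds for 16 h; cell health came from CellTiter-Fluor fluorescence in the reporter wells.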

[3] = qHTS assay to identify small molecule antagonists of the thyroid receptor (TR) signaling pathway - cell viability counter screen (AID 743064); also: nearly all actives have a fitted effect of over 50% in size
In short: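 Plate GH3.TRE-Luc cells; incubate 4 h at 37 °C; add compound, then T3 to 1 nM final; incubate 23.5 h; add CellTiter-Fluor; incubate 30 min at 37 °C, 5% CO2; read fluorescence.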

[4] = qHTS assay to identify small molecule antagonists of the thyroid receptor (TR) signaling pathway (AID 743065); also: series mostly up to about 70 µM; nearly all actives have a fitted effect of over 55% in size
In short: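 Antagonism measured as loss of luciferase signal in GH3 cells stably carrying a TRE-luciferase reporter, co-treated with compound and T3 (1 nM final) for 23.5 h at 37 C. Viability was read in the same well by CellTiter-Fluor.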

[5] = system: thyroid hormone receptor (rat, GH3 cells); assay: qHTS assay to identify small molecule agonists of the thyroid receptor (TR) signaling pathway (AID 743066; calls by dose curve)
[6] = biological target: Estrogen receptor (Homo sapiens) (UniProt P03372); assay: qHTS assay to identify small molecule antagonists of the estrogen receptor alpha (ER-alpha) signaling pathway (AID 743069; active = well fitted curve in the direction sought with a large enough effect in the signal ratio in the repeat runs, not every such curve was filed as active; the % refers to the signal ratio)
Estrogen receptor (Homo sapiens), sequence (P03372 whole entry, looked up): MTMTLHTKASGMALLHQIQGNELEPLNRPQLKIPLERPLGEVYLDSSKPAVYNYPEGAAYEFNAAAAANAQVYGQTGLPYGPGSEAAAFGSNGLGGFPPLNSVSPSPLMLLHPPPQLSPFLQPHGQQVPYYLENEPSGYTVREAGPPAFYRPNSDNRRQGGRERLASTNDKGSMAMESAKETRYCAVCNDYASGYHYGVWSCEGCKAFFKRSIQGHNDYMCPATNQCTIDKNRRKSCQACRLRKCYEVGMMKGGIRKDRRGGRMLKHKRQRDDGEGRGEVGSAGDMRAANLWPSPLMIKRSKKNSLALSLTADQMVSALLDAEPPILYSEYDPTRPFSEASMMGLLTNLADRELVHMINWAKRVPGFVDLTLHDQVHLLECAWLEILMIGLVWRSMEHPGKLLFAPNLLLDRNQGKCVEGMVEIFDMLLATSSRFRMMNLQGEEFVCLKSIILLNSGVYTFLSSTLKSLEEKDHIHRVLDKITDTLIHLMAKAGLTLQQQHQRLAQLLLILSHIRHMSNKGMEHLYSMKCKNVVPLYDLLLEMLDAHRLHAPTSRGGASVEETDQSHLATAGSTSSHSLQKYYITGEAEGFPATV
In short: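 Compound effects are measured against 17beta-estradiol stimulation in HEK293 cells with a UAS-controlled beta-lactamase reporter for ER-alpha. Exposure lasts 18 hr at 37C; LiveBLAzer B/G FRET substrate follows for 2 hr at room temperature.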

[7] = biological target: Estrogen receptor (Homo sapiens) (UniProt P03372); assay: qHTS assay to identify small molecule agonists of the estrogen receptor alpha (ER-alpha) signaling pathway (AID 743075; calls by dose curve)
[8] = biological target: Estrogen receptor (Homo sapiens) (UniProt P03372); assay: qHTS assay to identify small molecule agonists of the estrogen receptor alpha (ER-alpha) signaling pathway using the BG1 cell line (AID 743079); also: nearly all actives have a fitted effect of over 20% in size
[9] = qHTS assay to identify small molecule antagonists of the estrogen receptor alpha (ER-alpha) signaling pathway using the BG1 cell line (AID 743080; calls by dose curve;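 also: BG1 cells stimulated with 17beta-estradiol alongside compound; series mostly up to about 70 µM; nearly all actives have a fitted effect of over 25% in size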)
In short: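 Luminescence from a 4×ERE-luciferase reporter in BG1-Luc-4E2 cells served as read-out. Cells, pre-cultured 5 days in stripped-serum phenol-red-free medium, were exposed to compound with 17beta-estradiol co-stimulation for 21.5 h at 37 C.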

[10] = qHTS assay to identify small molecule antagonists of the estrogen receptor alpha (ER-alpha) signaling pathway using the BG1 cell line - cell viability counter screen (AID 743081);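 also: compound given together with 17beta-estradiol as the ER stimulus; series mostly up to about 70 µM; nearly all actives have a fitted effect of over 45% in size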
Aromatase (Homo sapiens) = Aromatase (Homo sapiens) (UniProt P11511); assay: qHTS assay to identify aromatase inhibitors (AID 743083); also: series mostly up to about 70 µM; nearly all actives have a fitted effect of over 55% in size
Aromatase (Homo sapiens), sequence (P11511 whole entry, looked up): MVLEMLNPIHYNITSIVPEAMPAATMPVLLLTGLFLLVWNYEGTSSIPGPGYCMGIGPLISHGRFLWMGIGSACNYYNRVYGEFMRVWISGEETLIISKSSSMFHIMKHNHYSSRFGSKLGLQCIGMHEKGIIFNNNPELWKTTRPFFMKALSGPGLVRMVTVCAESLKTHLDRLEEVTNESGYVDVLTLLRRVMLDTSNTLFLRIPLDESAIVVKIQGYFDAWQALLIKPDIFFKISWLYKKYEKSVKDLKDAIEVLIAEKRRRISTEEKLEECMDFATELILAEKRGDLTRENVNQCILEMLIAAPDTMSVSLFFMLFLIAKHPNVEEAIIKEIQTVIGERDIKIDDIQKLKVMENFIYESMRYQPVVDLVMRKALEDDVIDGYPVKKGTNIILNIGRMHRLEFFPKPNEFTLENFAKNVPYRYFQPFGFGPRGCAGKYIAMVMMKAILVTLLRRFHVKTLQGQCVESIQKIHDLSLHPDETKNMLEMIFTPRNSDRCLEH

[11] = qHTS assay to identify aromatase inhibitors - cell viability counter screen (AID 743084);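 also: cells stimulated with testosterone during compound exposure; nearly all actives have a fitted effect of over 55% in size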
[12] = biological target: Aryl hydrocarbon receptor (Homo sapiens) (UniProt P35869); assay: qHTS assay to identify small molecule that activate the aryl hydrocarbon receptor (AhR) signaling pathway (AID 743085);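 also: HG2L7.5c1 human HepG2 liver cells with stably integrated DRE-driven firefly reporter; series mostly up to about 70 µM; nearly all actives have a fitted effect of over 15% in size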
Aryl hydrocarbon receptor (Homo sapiens), sequence (P35869 whole entry, looked up): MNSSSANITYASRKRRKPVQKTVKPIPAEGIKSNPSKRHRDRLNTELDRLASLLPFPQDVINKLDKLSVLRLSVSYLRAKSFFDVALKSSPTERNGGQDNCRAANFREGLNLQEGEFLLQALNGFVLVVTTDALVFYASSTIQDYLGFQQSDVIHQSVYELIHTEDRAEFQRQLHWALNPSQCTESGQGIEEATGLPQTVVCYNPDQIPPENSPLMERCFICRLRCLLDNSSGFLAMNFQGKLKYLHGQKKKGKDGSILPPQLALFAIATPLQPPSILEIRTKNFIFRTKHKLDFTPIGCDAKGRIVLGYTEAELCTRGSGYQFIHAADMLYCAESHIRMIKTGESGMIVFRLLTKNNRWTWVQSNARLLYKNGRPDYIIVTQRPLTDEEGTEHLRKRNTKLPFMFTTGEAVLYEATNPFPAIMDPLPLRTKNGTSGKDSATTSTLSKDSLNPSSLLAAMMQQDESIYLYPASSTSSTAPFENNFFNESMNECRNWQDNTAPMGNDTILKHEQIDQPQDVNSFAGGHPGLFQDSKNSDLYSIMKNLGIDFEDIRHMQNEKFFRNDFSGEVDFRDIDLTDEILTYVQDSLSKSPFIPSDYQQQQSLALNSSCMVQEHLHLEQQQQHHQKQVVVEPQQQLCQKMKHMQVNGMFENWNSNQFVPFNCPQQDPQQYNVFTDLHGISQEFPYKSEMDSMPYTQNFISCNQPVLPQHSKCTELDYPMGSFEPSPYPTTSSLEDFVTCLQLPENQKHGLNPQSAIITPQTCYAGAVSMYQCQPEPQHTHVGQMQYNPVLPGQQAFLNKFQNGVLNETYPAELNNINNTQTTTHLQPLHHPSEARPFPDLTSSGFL
In short: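 Steps: seed HepG2-AhR-luc cells; allow 5 h at 37C; pin-transfer test compound or vehicle; incubate 24 h at 37C; add viability dye (30 min, 37C) and read fluorescence; add luciferase substrate (30 min, RT) and read luminescence.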

[13] = qHTS assay to identify small molecule that activate the aryl hydrocarbon receptor (AhR) signaling pathway - cell viability counter screen (AID 743086);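 also: HepG2 liver cells carrying the AhR DRE luciferase reporter; series mostly up to about 70 µM; nearly all actives have a fitted effect of over 45% in size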
In short: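 Cytotoxicity counter screen: CellTiter-Fluor signal (30 min, 37 C) in 4000 HepG2 cells/well carrying the DRE-luciferase reporter, following 24 h compound exposure at 37 C.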

[14] = biological target: Peroxisome proliferator-activated receptor gamma (Homo sapiens) (UniProt P37231); assay: qHTS assay to identify small molecule agonists of the peroxisome proliferator-activated receptor gamma (PPARg) signaling pathway (AID 743094; active = well fitted activation curve with a large enough effect in the signal ratio in the repeat runs, not every such curve was filed as active; the % refers to the signal ratio)
Peroxisome proliferator-activated receptor gamma (Homo sapiens), sequence (P37231 whole entry, looked up): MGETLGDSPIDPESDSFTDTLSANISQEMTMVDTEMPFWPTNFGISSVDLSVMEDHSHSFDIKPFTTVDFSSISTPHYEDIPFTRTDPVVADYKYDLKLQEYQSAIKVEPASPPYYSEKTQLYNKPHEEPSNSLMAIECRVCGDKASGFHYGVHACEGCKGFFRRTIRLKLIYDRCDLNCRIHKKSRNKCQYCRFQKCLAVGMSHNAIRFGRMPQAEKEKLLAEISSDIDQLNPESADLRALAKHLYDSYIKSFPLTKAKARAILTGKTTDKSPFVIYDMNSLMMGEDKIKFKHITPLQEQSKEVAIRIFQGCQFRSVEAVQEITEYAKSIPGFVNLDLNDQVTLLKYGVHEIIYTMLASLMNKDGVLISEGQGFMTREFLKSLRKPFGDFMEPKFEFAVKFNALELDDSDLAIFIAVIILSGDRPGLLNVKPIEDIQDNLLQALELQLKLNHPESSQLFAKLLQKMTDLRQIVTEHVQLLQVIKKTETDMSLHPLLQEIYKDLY
In short: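 Quantitative HTS agonist mode: stable HEK293H line with UAS-beta-lactamase reporter under PPARg control, 17 h compound exposure at 37C, fluorescence after 1 h FRET substrate loading at room temperature.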

[15] = qHTS assay to identify small molecule antagonists of the estrogen related receptor (ERR) signaling pathway - cell viability counter screen (AID 1224818);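 also: series mostly up to about 46 µM; viability measured after 17.5 h of compound exposure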
In short: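 Cells carrying the ERR pathway reporter were seeded and incubated for 6 hours before compound addition. After a 17.5-hour exposure at 37 C, live-cell protease activity was measured by CellTiter-Fluor fluorescence following 30 minutes of incubation.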

[16] = qHTS assay to identify small molecule agonists of the estrogen related receptor (ERR) signaling pathway (AID 1224820)
In short: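 Quantitative HTS of the LOPAC library used NTP ERR reporter cells treated 18 h at 37 C. Signal is luminescence after One-Glo addition and a 30 min room-temperature incubation.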

[17] = system: estrogen-related receptor alpha (ERRalpha) with PGC-1alpha coactivator, human; assay: qHTS assay to identify small molecule antagonists of the estrogen related receptor signaling pathway with the pleiotropic PPARgamma coactivator (PGC) (AID 1224821; calls by dose curve;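 also: series mostly up to about 46 µM; lower luminescence signal means antagonism of PGC/ERR signalling; nearly all actives have a fitted effect of over 50% in size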)
In short: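 Quantitative HTS for antagonism: PGC/ERR cells received compounds after 6 h attachment and were incubated 18 h at 37 C, with luminescence (One-Glo) as the endpoint.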

[18] = qHTS assay to identify small molecule antagonists of the estrogen related receptor signaling pathway with the pleiotropic PPARgamma coactivator (PGC) cell viability counter screen (AID 1224822;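 also: series mostly up to about 46 µM; viability read after 17.5 h compound exposure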)
In short: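 Seed PGC/ERR cells (2,000/well); incubate 6 h at 37 C/5% CO2; pin-transfer compounds in DMSO; incubate 17.5 h at 37 C; add CellTiter-Fluor; after 30 min read fluorescence.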

[19] = qHTS assay to identify small molecule agonists of the estrogen related receptor signaling pathway with the pleiotropic PPARgamma coactivator (PGC) (AID 1224823)
In short: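 Cell-based luciferase assay in the NTP-supplied PGC/ERR line, 2,000 cells/well; 18 h compound exposure at 37 C, luminescence after One-Glo.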

[20] = qHTS assay to identify small molecule phospholipidosis (PLD) inducers (AID 1259344; active = well fitted curve in the direction sought with a large enough effect; an effect the other way counts as inactive or inconclusive)
In short: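 Fluorescent phospholipid staining (LipidTOX Red) measured by automated microscopy in fixed HepG2 cells after 24 h treatment; nuclei counterstained with Hoechst 33342; amiodarone as reference inducer.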

[21] = biological target: Nuclear receptor subfamily 1 group I member 2 (Rattus norvegicus) (UniProt Q9R1A7); assay: Rat pregnane X receptor (rPXR) activation by small molecules, qHTS assay (AID 1346983); conditions: rPXR luciferase reporter cells, One-Glo luminescence, 24 h; max activation: active compounds read high; also: nearly all actives have a fitted effect of over 20% in size
Nuclear receptor subfamily 1 group I member 2 (Rattus norvegicus), sequence (Q9R1A7 whole entry, looked up): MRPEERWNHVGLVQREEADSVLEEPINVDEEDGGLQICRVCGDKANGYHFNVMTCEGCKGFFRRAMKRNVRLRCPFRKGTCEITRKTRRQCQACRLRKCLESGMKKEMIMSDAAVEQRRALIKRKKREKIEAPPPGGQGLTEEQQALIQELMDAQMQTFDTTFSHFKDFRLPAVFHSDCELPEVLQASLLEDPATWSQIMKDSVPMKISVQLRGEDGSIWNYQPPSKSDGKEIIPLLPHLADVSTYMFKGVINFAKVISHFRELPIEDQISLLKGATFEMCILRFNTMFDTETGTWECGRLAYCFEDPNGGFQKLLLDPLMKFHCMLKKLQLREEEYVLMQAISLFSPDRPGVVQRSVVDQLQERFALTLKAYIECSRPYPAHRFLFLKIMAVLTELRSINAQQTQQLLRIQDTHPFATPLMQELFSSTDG
In short: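 Luminescent readout (One-Glo luciferase, 30 min room temperature) followed 24 hr compound treatment at 37 C of rPXR cells plated 2,000 per well and preincubated 5hr; qHTS format with compounds delivered in DMSO.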

[22] = biological target: Nuclear receptor subfamily 1 group I member 2 (Homo sapiens) (UniProt O75469); assay: CYP3A4 induction through human pregnane X receptor (PXR) by small molecules, qHTS assay (AID 1346984); also: nearly all actives have a fitted effect of over 40% in size
In short: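 Steps: seed DPX-2 cells, 5 hr at 37C; pin-transfer compounds; 24 hr at 37C; add Luciferin-IPA (3uM final), 3 hr at 37C; add One-Glo, 30 min RT; read luminescence.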

[23] = biological target: Nuclear receptor subfamily 1 group I member 2 (Homo sapiens) (UniProt O75469); assay: Human pregnane X receptor (PXR) activation by small molecules, qHTS assay (AID 1346985); also: nearly all actives have a fitted effect of over 40% in size
In short: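 DPX-2 cells (HepG2 co-transfected with a PXR response element and a CYP3A4-promoter luciferase construct) were seeded at 2,000 per well, rested 5 hr at 37C, then exposed to DMSO-dissolved compounds for 24 hr. Activation was read as luciferase luminescence.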
% is scaled to controls: 0 for no effect and ±100 for the full control effect.

CCCN1CCC[C@H](c2cccc(O)c2)C1
inactive: Potency [1] | Potency [2] | Potency [3] | Potency [4] | Potency [5] | Potency [6] | Potency [7] | Potency [8] | Potency [9] | Potency [10] | Potency (Aromatase (Homo sapiens)) | Potency [11] | Potency [12] | Potency [13] | Potency [14] | Potency [15] | Potency [16] | Potency [17] | Potency [18] | Potency [19] | Potency [20] | max activation [21] -2.62% | Potency [22] | Potency [23]
